Compounds with a hit are over-represented: about 3.2% of the library has one in this group of screens.
Rv3671c protease: Rv3671c serine protease inhibitors, primary screen, biochemical, fluorescence polarization, M. tuberculosis H37Rv; P9WHR9; inhibition, % at 5.96 µM; 0.048% of 320,000 active; in the data active = inhibition above about 38%;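 note: extracellular domain of Rv3671c used as enzyme; 0% = enzyme with DMSO and 100% = no enzyme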
Target sequence (P9WHR9 whole entry, looked up, the tested form may be a part): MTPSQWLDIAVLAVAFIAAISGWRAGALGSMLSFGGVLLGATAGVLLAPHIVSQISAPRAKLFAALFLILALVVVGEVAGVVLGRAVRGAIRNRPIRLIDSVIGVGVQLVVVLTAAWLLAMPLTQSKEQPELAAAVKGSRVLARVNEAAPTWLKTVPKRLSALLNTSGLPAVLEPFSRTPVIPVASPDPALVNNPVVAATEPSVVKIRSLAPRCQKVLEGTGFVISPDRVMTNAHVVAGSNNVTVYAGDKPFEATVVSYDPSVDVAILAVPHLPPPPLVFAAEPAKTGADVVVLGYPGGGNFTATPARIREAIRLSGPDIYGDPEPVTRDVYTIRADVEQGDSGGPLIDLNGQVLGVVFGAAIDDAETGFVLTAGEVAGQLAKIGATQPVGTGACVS
UGM FP inh: M. tuberculosis UGM enzyme inhibitors, primary screen, biochemical, fluorescence polarization, single point; UDP-galactopyranose mutase (Mycobacterium tuberculosis (strain ATCC 25618 / H37Rv)), …; purified UGM, fluorescence polarization probe displacement; inhibition, % at 10 µM; 0.06% of 320,000 active; AID 504406, 2011; in the data active = inhibition above about 10%, passing the limit was not always enough; inconclusive = no clear call, values can overlap the other calls
Mtb betalactam: beta-lactam sensitization of Mtb H37Rv, H37Rv | M. tuberculosis H37Rv growth with meropenem, percent inhibition | inhibition, % at 25 µM | AID 434955, 2010 | 0.27% of 330,000 active; call rule not given here;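 note: growth measured after seven days incubation then overnight dye step; 0% = bacteria only wells and 100% = bacteria with antibiotic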
GDH-TPI counter-1: GDH-TPI coupling enzyme inhibitors, primary screen, artefact control for M. tuberculosis FBA inhibitor project, biochemical, absorbance, full deck; GDH-TPI coupled enzyme counterscreen, NADH absorbance; 1.2% of 360,000 active; inhibition, % at 4.8 µM; in the data active = inhibition above about 30%;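 note: 0% = DMSO wells and 100% = wells lacking the enzyme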
PriA SSB inh: inhibitors of Klebsiella pneumoniae PriA binding to SSB C-terminal tail, primary screen, biochemical, AlphaScreen; PriA–SSB C-terminal tail interaction (Klebsiella pneumoniae); AlphaScreen SSBct-PriA binding, biotinylated peptide; inhibition, % at 33 µM; 0.6% of 430,000 active; in the data active = inhibition mostly above about 37%, no sharp cut-off; inactive = mostly below about 20%;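 note: plate controls were negative control peptide for no effect and reference peptide for full effect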
Mtb FBA inh: Mtb FBA enzyme inhibitors, primary screen, biochemical, fluorescence, strain H37Rv; inhibition, % at 1 µM; Fructose-bisphosphate aldolase (Mycobacterium tuberculosis (strain ATCC 25618 / H37Rv)), …; purified M. tuberculosis FBA, fluorescence read-out; 2.3% of 360,000 active; AID 588726, 2011;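 note: 0% = vehicle and 100% = reference inhibitor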
Mtb FBA inh conf: M. tuberculosis aldolase blockers, biochemical, fluorescence, strain H37Rv, confirmation | shares compounds with Mtb FBA inh | purified M. tuberculosis FBA, fluorescence read-out | inhibition, % at 1 µM | 78% of 5,600 active;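 note: 0% = vehicle wells and 100% = reference inhibitor wells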
GDH-TPI counter-2: GDH-TPI coupling enzyme inhibitors, artefact control for M. tuberculosis FBA inhibitor project, biochemical, fluorescence, high throughput | shares compounds with Mtb FBA inh | 81% of 5,600 active | inhibition, % at 1 µM | GDH-TPI coupled enzyme counterscreen; in the data active = inhibition above about 10%
Numbers without * were called inactive; i = inactive; ? = inconclusive; · = no result given; + = active, no number. Cut-off read from the data, not from the text of the source, unless noted: active = inhibition above about 27%; inactive = the rest.

SMILES	Rv3671c protease	UGM FP inh	Mtb betalactam	GDH-TPI counter-1	PriA SSB inh	Mtb FBA inh	Mtb FBA inh conf	GDH-TPI counter-2
COc1ccc(C(O)=C2C(=O)C(=O)N(CCN(C)C)C2c2cc(OC)c(OC)c(OC)c2)c(C)c1 (stereo not drawn)	·	·	·	·	-6	·	·	·
Clc1ccc(CSc2nnc(-c3ccncc3)o2)c(Cl)c1	0	-5	11	9	-17	-3	·	·
Cc1ccc(C)c(NC(=O)C(=O)NCCCN(C)C)c1	·	·	·	·	0	·	·	·
Cc1cc(OC2CN(S(=O)(=O)c3ccc(Br)s3)C2)cc(=O)o1	·	·	·	·	3	·	·	·
CC(C)(C)S(=O)(=O)[C@H]1CCN(C(=O)CCc2c(Cl)cccc2Cl)C1	·	·	·	·	-23	·	·	·
COC(=O)c1ccc(OC)c(CN2N=NC3C(=O)N(c4ccc(OC)c(Cl)c4)C(=O)C32)c1 (stereo not drawn)	·	·	·	·	-9	·	·	·
O=C(Nc1cccnc1)c1csc2nc(-c3ccccc3)cn12	·	·	·	·	5	·	·	·
Cc1cccc(NC(=S)Nc2cccc(C)n2)n1	-12	0	4	12	-4	91*	9	-3
CCCCOc1ccc(C=NNC(=O)c2csc(C)c2C)cc1	·	·	·	·	-19	·	·	·
O=C(Nc1cc(C(F)(F)F)ccc1Cl)c1c[nH]c(=O)n(Cc2ccccc2F)c1=O	·	·	·	·	-9	·	·	·
O=C1c2cc(CO)cc(O)c2C(=O)c2c(O[C@@H]3OC(CO)[C@@H](O)[C@@H](O)[C@@H]3O)cccc21 (stereo partly drawn)	-7	0	-5	5	-15	-3	·	·
CCCCNc1c(-c2cccc(-c3ccc(OC)cc3)c2)nc2ccc(C)cn12	0	1	98	6	-12	31*	7	2
Cn1c(CN2CCOCC2)nnc1SCC(=O)Nc1cc(Cl)ccc1Cl	6	-3	-4	-6	-12	27*	1	-9
CCOc1ccc(C2SCC(=O)N2c2c(C)n(C)n(-c3ccccc3)c2=O)cc1 (stereo not drawn)	2	-3	-17	0	-12	96*	3	-4
CC(C)CCNC(=O)c1cc(-c2cccs2)nc2ccccc12	-2	-1	6	11	2	65*	-2	-4
COc1ccc(NC(=O)N2c3ccccc3C(C)=CC2(C)C)cc1	1	-1	4	-5	11	-1	·	·
CN(C)C(CNC(=O)C(=O)Nc1nccs1)c1ccco1 (stereo not drawn)	·	·	·	·	6	·	·	·
COc1ccc(-c2nc(NC(=O)CSc3nnc(C)s3)ns2)cc1	-2	1	33	10	4	41*	5	-4
CCOC(=O)NC(=O)/C(C#N)=C\Nc1ccc(Cl)cc1Cl	4	0	-4	4	0	2	·	·
COc1cc2c(cc1NC(=O)Nc1ccccc1)oc1ccccc12	-33	-1	-7	15	-2	0	·	·
COC(=O)c1ccc2c(c1)c(C#Cc1ccccc1)c(-c1ccccc1)n2C	·	·	·	-5	-15	40*	-5	0
COC(=O)c1cnn(-c2ccc(Cl)cc2)c1/C=N/NC(N)=S	5	0	-7	18	·	45*	67*	35*
COC(=O)c1sccc1NC(=O)CN(C)NS(=O)(=O)c1ccc(F)cc1	4	0	0	6	1	27*	95*	72*
O=C(c1ccc2ccccc2c1)N1CCN(c2nc3ccccc3s2)CC1	·	·	·	·	-10	·	·	·
COc1cc2ccccc2cc1C(=O)OCC(=O)N1CCOCC1	1	3	1	-8	-6	52*	180*	156*
SMILES	Rv3671c protease	UGM FP inh	Mtb betalactam	GDH-TPI counter-1	PriA SSB inh	Mtb FBA inh	Mtb FBA inh conf	GDH-TPI counter-2
COc1ccc(S(=O)(=O)NCCc2cn3nc(C)c(C)nc3n2)cc1F	9	-1	3	9	5	61*	+	149*
CCCn1c(C(=O)N2CCc3ncncc3C2)cc2c(=O)n(C)c(=O)n(C)c21	·	·	·	·	4	·	·	·
Cc1nc(SCc2ccccc2F)[nH]c(=O)c1CC(=O)NCc1ccccc1Cl	·	·	·	·	-1	·	·	·
O=C1CC(O)(C(F)F)Oc2ccc3ccccc3c21 (stereo not drawn)	-9	?	52	6	-3	44*	31*	22*
COc1ccc(C2CC(c3ccc(F)cc3)=NN2c2ccccc2)cc1OC (stereo not drawn)	-7	5	78	-10	-12	11	·	·
CC(=O)NNC(=O)c1[nH]c2ccc(Cl)cc2c1-c1ccccc1	1	0	-4	14	2	1	·	·
Cc1cc(-c2nnc(NC(=O)c3ccc(S(=O)(=O)N4CCC(C)CC4)cc3)o2)n(C)n1	·	·	·	·	-5	·	·	·
CCOC(=O)c1sc(N/N=C(/C#N)c2nc3ccccc3s2)c(C(=O)OCC)c1C	·	·	·	·	12	·	·	·
COc1ccc(-n2c(C)cc3cc(OC(C)=O)ccc32)cc1	2	-1	3	5	-9	58*	68*	49*
O=C(Nc1c(-c2ccccc2)nc2ncccn12)c1cc2ccccc2oc1=O	-1	-1	86	28	-4	-3	·	·
Cc1ccc2nc(-c3ccco3)c(Cc3cccc(F)c3)n2c1	·	·	·	·	·	31*	+	138*
COc1ccccc1N1CC(O)=C(c2nc3ccccc3c(=O)[nH]2)C1=N	-9	0	-3	22	4	38*	146*	111*
Cc1cccc(C(N)=NOC(=O)CCCN2C(=O)c3ccccc3C2=O)c1	·	·	·	·	-27	·	·	·
CCOc1ccc(C(=O)NC2CCN(c3cc(C(F)(F)F)ncn3)CC2)cn1	·	·	·	·	-1	·	·	·
COc1ccccc1C1CN(c2ccc(F)cc2F)N=C1c1cccs1 (stereo not drawn)	9	2	0	10	-98	83*	177*	132*
CCN(CC)c1ccc2ccc(=O)oc2c1	-2	0	3	6	-42	53*	74*	67*
Cc1cc(=O)oc2cc(NC(=O)c3ccnn3C)ccc12	-3	1	1	9	6	32*	+	+
O=c1cc(C(F)(F)F)[nH]c2ccc(C(F)(F)F)cc12	-5	1	0	5	-7	35*	65*	50*
O=C(Nc1ccc(F)cc1)Nc1csc2ccccc12	0	-2	99	-5	0	-2	·	·
CCOC(=O)NN1C(=O)c2ccccc2NC1c1cccs1 (stereo not drawn)	6	-1	5	15	-3	31*	82*	70*
COc1ccc(-c2c(-c3cc(OC)cc(OC)c3)n(C)c3ccc(-c4ccc(S(N)(=O)=O)cc4)cc23)cc1	6	0	-2	12	10	54*	53*	47*
CCCOc1ccccc1/C=C1\SC(N2CCCCC2)=NC1=O	-4	-1	12	15	-3	2	·	·
